Our source for the Percent Effect values is ChEMBL document CHEMBL3988442, “University of Dundee, Small-Polar-MMV Screening Library” (2021).

In assay [1] the target is T1, Aspartate--tRNA(Asp/Asn) ligase (Mycobacterium tuberculosis (strain ATCC 25618 / H37Rv)) (UniProt P9WFW3). Also: in the data most compounds retested in dose-response had high values.
T1 sequence (whole entry): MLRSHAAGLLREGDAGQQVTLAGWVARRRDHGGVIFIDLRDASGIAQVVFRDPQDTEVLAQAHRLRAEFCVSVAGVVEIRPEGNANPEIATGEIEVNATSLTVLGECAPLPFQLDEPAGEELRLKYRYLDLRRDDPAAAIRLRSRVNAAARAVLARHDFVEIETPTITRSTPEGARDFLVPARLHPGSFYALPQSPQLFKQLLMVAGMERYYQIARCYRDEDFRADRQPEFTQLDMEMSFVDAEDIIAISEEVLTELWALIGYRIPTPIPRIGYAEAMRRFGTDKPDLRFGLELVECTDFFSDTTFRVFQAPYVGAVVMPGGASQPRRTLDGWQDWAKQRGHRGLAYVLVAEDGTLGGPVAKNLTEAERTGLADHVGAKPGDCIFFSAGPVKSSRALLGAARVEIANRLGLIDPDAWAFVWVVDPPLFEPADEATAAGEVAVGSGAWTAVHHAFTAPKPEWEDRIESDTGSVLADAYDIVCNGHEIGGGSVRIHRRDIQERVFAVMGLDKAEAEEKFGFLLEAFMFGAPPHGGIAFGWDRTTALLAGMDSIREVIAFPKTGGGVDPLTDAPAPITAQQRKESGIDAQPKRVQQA
Put plainly: Assay for Asp RNA synthetase-1 from Mycobacterium tuberculosis. Format: functional. The following applies: 30 µM. Set-up: scale not given: direction of the effect not stated beside the values.

Assay [2] deals with Shiga toxin 2 (Escherichia coli O157:H7) (UniProt P09385+P09386). Kind of assay: E. coli 0.157:H7 Shiga Toxin SOP - stx2 screening assay. Type of assay: functional. Also on record: scale not given: direction of the effect not stated beside the values. Particulars: 30 µM.

As to `CCn1cc(NC(=O)C2CCN(Cc3ccccc3C#N)CC2)cn1`, the Percent Effect in assay [1] was 1.7%; in assay [2], -53.9%.
In the same order, the values of `Cc1ncsc1C(=O)Nc1cccc(OCC(F)F)n1` are -0.449% and 1.86%.
The corresponding values for `COc1cccc(CN(C)Cc2cccc(C#N)c2)c1OC` are -1.23% and 14.1%.
In the same order, the values of `CCc1ncncc1C(=O)N1CCOC(c2nc(C)n[nH]2)C1` (stereo unspecified) are -4.06% and 0.443%.
On to `CCOc1ncccc1C(=O)N1CCCC(c2nccn2CCOC)C1` (stereo unspecified), for which the Percent Effect in assay [1] is -4.25%; in assay [2] it was -0.308%.
In the same order, the values of `O=C(Cn1cnc(-c2ccccc2)cc1=O)Nc1ccncc1` are -2.03% and -36.3%.
For the compound `Cc1ccc2oc(C(=O)N3CCC(C(=O)N4CCCC4)CC3)cc2n1`, the Percent Effect in assay [1] is 1.57%; in assay [2], -16.4%.
As for `CCc1nc(C2CCCN2CC(=O)Nc2c(C)nn(C)c2C)no1` (stereo unspecified), the Percent Effect in assay [1] is 3.31%; in assay [2] it was -7.62%.
The corresponding values for `CC(=O)c1cccc(OCC(=O)NS(=O)(=O)c2ccc(C)s2)c1` are -3.8% and -7.24%.
`CC(=O)NCC(=O)N1C[C@H](OCc2cccnc2)[C@H]2COC[C@H]21`: the values for the Percent Effect in assay [1] and in assay [2] were -1.31% and -22.3%, respectively.
The corresponding values for `COCCN1C[C@@H]2CN(c3ncccn3)C[C@@H]2C1=O` are 0.324% and -15.3%.
The corresponding values for `c1ccc(-c2cnc(CN3CCCC3Cn3cncn3)o2)cc1` (stereo unspecified) are -6.65% and 8.27%.
In the same order, the values of `CC(=O)N1C[C@H](NC(=O)c2cscn2)[C@@H]2OCCC[C@@H]21` are -2.64% and 6.1%.
For `CCC1c2ccsc2CCN1C(=O)NCCNc1ncccn1` (stereo unspecified), the results for the Percent Effect in assay [1] and in assay [2] were -3.52% and 10.9%, respectively.
In the same order, the values of `O=C(CCC1CC1)N1C[C@@H](CN2CCCC2)[C@@H](CO)C1` are 0.505% and -35.6%.
`Cc1ncc(CNC2CCCN(Cc3noc(C4CC4)n3)C2)s1` (stereo unspecified): the Percent Effect in assay [1] was -4.12%; in assay [2], 28.2%.
`CC(NC(=O)NCCCc1n[nH]c(N)c1C#N)c1cccs1` (stereo unspecified): the Percent Effect is -7.85% in assay [1] and -34.7% in assay [2].
In the same order, the values of `Cc1nn(C)c(N(C)C)c1CNCc1cccc(CN(C)C(C)C)c1` are 2.27% and 5.42%.
